The list is not random: actives were taken first. Their share in the collection is about 3.1%.
miR-122 sensor = blocks miR-122 activity in Huh7 sensor cells; activation (reporter increase), % at 12.5 µM; Huh7 miR-122 Renilla luciferase sensor, 48 h; neutral wells = 0, positive control = 100; AID 602342; actives 0.3% (n = 340,000);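 active = mean replicate activation score at least 90 and every replicate individually at or above 90; inconclusive = only one of the two criteria met; inactive = neither criterion met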;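 note: higher luciferase means less miR-122 activity so hits act as miR-122 inhibitors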
EWS-Fli block = inhibitors of EWS/Fli oncoprotein transcriptional activity. A673 NR0B1-luciferase reporter, viability-normalised. inhibition, % at 12.6 µM. actives 0.67% (n = 350,000);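 active = mean inhibition of at least 50% after viability correction, with every replicate also passing that limit; inconclusive = mean reaches 50% but only one of two replicates passes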;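 note: firefly luciferase signal divided by Alamar Blue viability fluorescence both relative to DMSO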
PAX8 inh HTS = PAX8 transcriptional activity inhibition; RMG-I TPO-luciferase reporter, SteadyGlo, 24 h; inhibition, % at 12.6 µM; actives 1.2% (n = 360,000);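 active = mean replicate inhibition at least 60% with every replicate also reaching 60%; inconclusive = only one of the two criteria is met; inactive = mean below 60% and not all replicates reaching 60%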;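 note: luciferase light reporting Pax8 driven TPO promoter activity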
GSIS activator = GLuc luminescence reporter in INS-1E cells, primary screen for activators of glucose-dependent secretion of insulin; activation, % at 16.6 µM; actives 0.61% (n = 370,000); INS-1E GLuc reporter insulin secretion, 2-3 h;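 active = lowest replicate activation of at least 40%, so every replicate reaches that level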
C2C12 statin = protects C2C12 myotubes from simvastatin toxicity; actives 0.78% (n = 330,000); rescue of ATP level, % at 7.49 µM; ATP luminescence, 48 h; scaled: DMSO 0, geranylgeraniol control 100;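 active = mean ATP rescue above about 67%, or every replicate alone reaching that limit, limit read from the data, passing the limit was not always enough; inconclusive = no clear call, values can overlap the other calls; inactive = mean under the limit and some replicate under it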;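 note: myotubes were challenged with 10 µM simvastatin during compound exposure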
HIV Env fusion = blocks HIV Env-driven cell-cell fusion; actives 1.1% (n = 360,000); HeLa-JRFL Env/CEM21 cell fusion, luciferase; inhibition, % at 12.3 µM; AID 651610;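 active = mean replicate inhibition score of at least 50 and every replicate individually at or above 50; inconclusive = only one of the two criteria met; inactive = mean below 50 and not all replicates reaching 50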
DNA binder FP = binds DNA displacing acridine orange; shares compounds with EWS-Fli block; AC35, µM (titrated, usually from 68 µM); actives 2% (n = 640); salmon sperm DNA acridine orange fluorescence polarization;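 active = fitted curve reaches a 35% signal fall AC35 below twice the sample's top valid tested dose, actives reach about 48 µM in these data; inactive = the rest, including activity in the rising direction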;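 note: lower polarization ratio signals compound binding to DNA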
Of the large screens only hits and unclear results are named; the others gave an inactive call (follow-up assays come after a bar, where shown); ! = not active in a repeat; [ ] = another dose, or the depositor's remark.

CC(=O)Oc1ccc(/C=C2/Oc3ccccc3C2=O)cc1	none
COc1ccc(/C=C2\Oc3ccccc3C2=O)cc1	EWS-Fli block 62 | DNA binder FP inactive
CC1=NN(c2ccccc2)C(=O)/C1=C\C=C\c1ccccc1	EWS-Fli block 64 (no result: GSIS activator, C2C12 statin) | DNA binder FP inactive
C[C@@H]1CCCCO[C@H](CN(C)C(=O)Nc2ccccc2)[C@@H](C)CN([C@@H](C)CO)C(=O)c2cc(NC(=O)CCCN(C)C)ccc2O1	none (no result: C2C12 statin)
COc1cc2c(OC(C)=O)c3c(c(-c4ccc5c(c4)OCO5)c2cc1OC)C(=O)OC3	EWS-Fli block 65 (no result: PAX8 inh HTS, GSIS activator, HIV Env fusion) | DNA binder FP inactive
Cc1ccccc1N=Nc1c(O)n(C)c2ccccc12	EWS-Fli block 60 | DNA binder FP inactive
COc1ccc2c3c([nH]c2c1)[C@@H](CO)N(CC1CC1)CC31CN(S(=O)(=O)c2cccc(F)c2)C1	none (no result: miR-122 sensor, C2C12 statin, HIV Env fusion)
CCN1/C(=C/C(C)=C/c2sc3ccccc3[n+]2CC)Sc2ccccc21	EWS-Fli block 77.8!, PAX8 inh HTS 102.4 | DNA binder FP 2.21µM
Cc1ccc(C(C(=O)NCc2ccco2)N(C(=O)CNC(=O)c2cccs2)c2c(C)cc(C)cc2C)cc1 (stereo not drawn)	EWS-Fli block 55 (no result: PAX8 inh HTS, HIV Env fusion) | DNA binder FP inactive
Cc1ccc(C(C)C)c(OCc2ccc(C(=O)N/N=C/c3ccc(O)cc3O)cc2)c1	EWS-Fli block 63, PAX8 inh HTS inconclusive (no result: miR-122 sensor, GSIS activator, C2C12 statin) | DNA binder FP inactive
COc1ccc2nc(-c3ccc(F)cc3)sc2c1	EWS-Fli block 55 (no result: miR-122 sensor, GSIS activator) | DNA binder FP inactive
C/C(=N\NC(=O)c1n[nH]c2c1CCC2)c1cccs1	EWS-Fli block 82.0, PAX8 inh HTS 102.1, HIV Env fusion inconclusive (no result: miR-122 sensor, GSIS activator, C2C12 statin) | DNA binder FP inactive
COc1ccc(CC(=O)Oc2ccc(C)cc2C)cc1	none (no result: miR-122 sensor)
CN(C)c1ccc(/C=N/Nc2nc3ccccc3o2)cc1	EWS-Fli block 68.2 | DNA binder FP inactive
C[C@H](CO)N1C[C@H](C)[C@H](CN(C)C)Oc2ncc(-c3cccc(C(F)(F)F)c3)cc2C1=O	none (no result: PAX8 inh HTS)
COc1ccc(S(=O)(=O)Nc2ccc3c(c2)C(=O)N([C@@H](C)CO)C[C@@H](C)[C@H](CN(C)S(=O)(=O)c2ccc(Cl)cc2)O3)cc1	none
C[C@@H]1CN([C@@H](C)CO)C(=O)Cc2cc(NC(=O)Nc3cccc4ccccc34)ccc2O[C@H]1CN(C)C	none (no result: EWS-Fli block, HIV Env fusion)
Cc1ccccc1S(=O)(=O)N1C[C@@H](O)COC[C@@H]2O[C@@H](CC(=O)NCc3ccccc3Cl)CC[C@H]21	none
O=C(C1CCC1)N1CC2(C1)[C@H](c1ccccc1)[C@H](CO)N2CCC(F)(F)F	none (no result: miR-122 sensor, PAX8 inh HTS, C2C12 statin, HIV Env fusion)
C[C@@H]1CN([C@H](C)CO)C(=O)c2cc(NC(=O)c3ccccc3)ccc2O[C@@H](C)CCCCO[C@H]1CN(C)C(=O)Nc1cccc2ccccc12	EWS-Fli block 69, HIV Env fusion inconclusive (no result: C2C12 statin) | DNA binder FP inactive
CC(C)(C)c1ccc(Oc2ccc(NC(=O)C3CC=CCC3C(=O)O)cc2)cc1 (stereo not drawn)	EWS-Fli block 70 | DNA binder FP inactive
C[C@@H]1CCCCO[C@H](CN(C)C(=O)Nc2ccc(C(F)(F)F)cc2)[C@H](C)CN([C@H](C)CO)C(=O)c2cc(NS(=O)(=O)c3ccc(Cl)cc3)ccc2O1	none (no result: C2C12 statin)
N#CC(C#N)=C1C=CC=CN1/C(=C\c1ccco1)C(=O)c1ccc(Cl)cc1	EWS-Fli block 86 (no result: miR-122 sensor, PAX8 inh HTS, C2C12 statin) | DNA binder FP inactive
COC(=O)CC1(C(=O)OC)Oc2ccc(Br)cc2C(=O)N1c1cccc(Cl)c1Cl (stereo not drawn)	EWS-Fli block 64, HIV Env fusion 65 (no result: miR-122 sensor, C2C12 statin) | DNA binder FP inactive
CN(Cc1cccs1)C(=O)COc1cccc(-n2cnnn2)c1	none (no result: miR-122 sensor, EWS-Fli block, GSIS activator, C2C12 statin)
CCOC(=O)C1=C(CC)Nc2ccccc2N=C1NC(=O)c1ccc(S(=O)(=O)N(C)C)cc1	none (no result: EWS-Fli block, GSIS activator)
COc1ccc(CCC(C)NCC2CCCCC2)cc1 (stereo not drawn)	EWS-Fli block 90 | DNA binder FP inactive
C[C@@H]1CN([C@@H](C)CO)C(=O)c2cc(NC(=O)Nc3ccccc3)ccc2O[C@@H]1CN(C)Cc1ccc(C(=O)Nc2ccccc2N)cc1	miR-122 sensor 170[16.7 µM], EWS-Fli block 58 | DNA binder FP inactive
COc1ccc2c3c(n(C)c2c1)[C@@H](CO)N(C(=O)NC(C)C)CC31CCN(C(=O)NC(C)C)CC1	none (no result: miR-122 sensor, PAX8 inh HTS, C2C12 statin)
CCCCNC1=CC(=O)C(=O)c2ccccc21	EWS-Fli block 54, PAX8 inh HTS inconclusive (no result: miR-122 sensor, C2C12 statin) | DNA binder FP inactive
C[C@@H]1CCCCO[C@H](CN(C)C(=O)Nc2ccc(C(F)(F)F)cc2)[C@H](C)CN([C@H](C)CO)C(=O)c2cc(NS(=O)(=O)c3ccccc3)ccc2O1	none (no result: C2C12 statin)
Cc1cc(C)nc(/N=C(\N)Nc2ccc(OCCC(C)C)cc2)n1	none (no result: GSIS activator)
Cc1ccc(N2C(=O)c3cccc4c(N)ccc(c34)C2=O)c2cccnc12	EWS-Fli block 59.8, PAX8 inh HTS inconclusive | DNA binder FP inactive
COc1cccc(S(=O)(=O)Nc2ccc3c(c2)C(=O)N(C)[C@H]2CC[C@H](CC(=O)Nc4cc(F)ccc4F)O[C@@H]2CO3)c1	none (no result: miR-122 sensor, EWS-Fli block, PAX8 inh HTS, C2C12 statin, HIV Env fusion)
C=C1CCC[C@]2(C)C[C@H]3OC(=O)C(CNC(C)CC)[C@H]3CC12 (stereo partly drawn)	none
CC(C)C#Cc1cnc2c(c1)C(=O)N([C@H](C)CO)C[C@@H](C)[C@@H](CN(C)C(=O)Nc1ccccc1)O2	none (no result: PAX8 inh HTS)
C[C@H](CO)N1C[C@H](C)[C@H](CN(C)CC2CCCCC2)Oc2ccc(NC(=O)Nc3cccc4ccccc34)cc2C1=O	EWS-Fli block 62 (no result: PAX8 inh HTS, HIV Env fusion) | DNA binder FP inactive
C=CCOC(=O)c1sc(NC(=O)c2ccc(OC)cc2)nc1C	EWS-Fli block 55.6 (no result: miR-122 sensor, C2C12 statin) | DNA binder FP inactive
CC(C)(C)c1ccc(NC(=S)NCCc2ccccn2)cc1	none (no result: miR-122 sensor, C2C12 statin)
C=C(C(=O)c1ccccc1)C(C(=C)C(=O)c1ccccc1)c1ccc(OC)cc1	EWS-Fli block 78.3, PAX8 inh HTS 116.8 (no result: miR-122 sensor, GSIS activator, C2C12 statin) | DNA binder FP inactive
O=C(O)c1ccc(N/N=C/c2c(F)cccc2Cl)cc1	EWS-Fli block 74.6, PAX8 inh HTS 81.9 (no result: miR-122 sensor) | DNA binder FP inactive
C[C@@H]1CN([C@H](C)CO)C(=O)CCCn2cc(nn2)CO[C@H]1CN(C)Cc1cccc(C(F)(F)F)c1	none (no result: PAX8 inh HTS)
CC(=NNc1cc(C)c2ccccc2n1)c1ccccn1	EWS-Fli block 64, PAX8 inh HTS 95 (no result: miR-122 sensor, C2C12 statin) | DNA binder FP inactive
COc1ccc(NS(=O)(=O)c2cc(NC(=O)CNC(=O)c3cccc(OC)c3)ccc2C)cc1	EWS-Fli block 63 (no result: C2C12 statin) | DNA binder FP inactive
CCNC(=O)C[C@H]1CC[C@H]2[C@@H](COC[C@@H](O)CN2S(=O)(=O)c2ccc(Oc3ccccc3)cc2)O1	none (no result: HIV Env fusion)
O=C(/C=C/c1cccc([N+](=O)[O-])c1)Nc1cccc(NC(=O)c2ccco2)c1	none (no result: miR-122 sensor, C2C12 statin, HIV Env fusion)
CCC(=O)N(C)C[C@H]1Oc2cc(C#Cc3ccccc3)ccc2S(=O)(=O)N([C@H](C)CO)C[C@@H]1C	none

Bioassay records (PubChem)
